Measured values published in the supplement of paper PMC6555819.

Columns and labels:
Experiment in all cases: PBM binding z-score (relative to random genomic background probes); higher = stronger binding; sequences stand for … in GC…GCGATTGACAGCGTAGAATGAAGG
[1] = test system: FXR:RXRa (NR concentration 270 nM, RXRa partner concentration 90 nM)
Outline: (§1)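 Custom Agilent 4×180K protein-binding microarrays carried double-stranded probes, each with a 34-nt variable region. These regions held direct-repeat seeds, single-nucleotide variants, half-site ablations and random human genomic background sequences. Ligand-free nuclear receptor dimers were incubated on the arrays for 1 h, antibodies against each partner (one per run) detected binding, and scanned fluorescence was regression-normalized. Binding z-scores take the random background probes as reference.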

[2] = test system: LXRa:RXRa (NR concentration 270 nM, RXRa partner concentration 90 nM)
Outline: as §1

[3] = test system: LXRa homodimer (NR concentration 270 nM)
Outline: as §1

[4] = test system: LXRb:RXRa (NR concentration 270 nM, RXRa partner concentration 90 nM)
Outline: as §1

[5] = test system: LXRb homodimer (NR concentration 270 nM)
Outline: as §1

[6] = test system: PPARa:RXRa (NR concentration 270 nM, RXRa partner concentration 90 nM)
Outline: as §1

[7] = test system: PPARg:RXRa (NR concentration 180 nM, RXRa partner concentration 90 nM)
Outline: as §1

[8] = test system: PPARg:RXRa 270nM:90nM, anti-RXR (NR concentration 270 nM, RXRa partner concentration 90 nM)
Outline: as §1

[9] = test system: PPARg:RXRa 30nM:10nM, anti-RXR (NR concentration 30 nM, RXRa partner concentration 10 nM)
Outline: as §1

[10] = test system: PPARg:RXRa 90nM:30nM, anti-RXR (NR concentration 90 nM, RXRa partner concentration 30 nM)
Outline: as §1

[11] = test system: PPARg:RXRa DBDmut IVT, anti-RXR (DBD mutation: RXRa K156A/R161A, NR concentration 270 nM, RXRa partner concentration 90 nM)
Outline: as §1

[12] = test system: PPARg:RXRa IVT, anti-PPARg (NR concentration 270 nM, RXRa partner concentration 90 nM)
Outline: as §1

[13] = test system: PPARg DBDmut:RXRa IVT, anti-PPARg (DBD mutation: PPARg1 K132A/R137A, NR concentration 270 nM, RXRa partner concentration 90 nM)
Outline: as §1

[14] = test system: PPARg DBDmut IVT, anti-PPARg (DBD mutation: PPARg1 K132A/R137A, NR concentration 270 nM)
Outline: as §1

[15] = test system: PPARg homodimer (NR concentration 180 nM)
Outline: as §1

[16] = test system: PXR:RXRa (NR concentration 270 nM, RXRa partner concentration 90 nM)
Outline: as §1

[17] = test system: PXR homodimer (NR concentration 270 nM)
Outline: as §1

[18] = test system: RARa:RXR (NR concentration 270 nM, RXRa partner concentration 90 nM)
Outline: as §1

[19] = test system: RARa homodimer (NR concentration 270 nM)
Outline: as §1

[20] = test system: RARb:RXRa (NR concentration 270 nM, RXRa partner concentration 90 nM)
Outline: as §1

Sequence | PBM binding z-score [1] | PBM binding z-score [2] | PBM binding z-score [3] | PBM binding z-score [4] | PBM binding z-score [5] | PBM binding z-score [6] | PBM binding z-score [7] | PBM binding z-score [8] | PBM binding z-score [9] | PBM binding z-score [10] | PBM binding z-score [11] | PBM binding z-score [12] | PBM binding z-score [13] | PBM binding z-score [14] | PBM binding z-score [15] | PBM binding z-score [16] | PBM binding z-score [17] | PBM binding z-score [18] | PBM binding z-score [19] | PBM binding z-score [20]
CATACAGGGTCAGCTAGGCCAGAATAGGGACGGC | 4.83 | 3.22 | -0.0324 | 2.38 | -0.0852 | 4.55 | 3.66 | 3.09 | 0.879 | 2 | 0.915 | 2.41 | 0.965 | 0.203 | 0.999 | 2.22 | 0.0161 | 2.91 | 0.818 | 4.16
TCTGCTAGGTCAACGATGGTCACCTAATCTGCTA | 3.57 | 2.97 | 0.264 | 2.05 | -0.183 | 3.49 | 2.96 | 3.36 | 1.98 | 2.76 | 4.12 | 4.82 | 0.776 | 0.398 | 0.811 | 2.12 | -0.994 | 2.8 | -0.586 | 4.2
TCATATAGGTAATGGTGAAAGTCGAACGATATGA | -0.32 | 0.417 | -0.0652 | 0.263 | -0.188 | 1.22 | 1.43 | 2.42 | 3.89 | 3.12 | 3.77 | 2.74 | 1.66 | 1.7 | 0.415 | 0.253 | -0.311 | 0.342 | 0.0985 | 0.417
CCTTACGGGTCACGAGGTTACAGCACGACGAGCG | 7.17 | 4.8 | 0.542 | 4.17 | 0.337 | 6.14 | 7.89 | 6.86 | 3.81 | 5.93 | 4.58 | 5.66 | 2.08 | 2.53 | 5.5 | 5 | 0.46 | 6.67 | 2.1 | 4.71
TTACCAAGGTGAGCTGAGGTCTTTGATCCAACTC | -0.159 | 0.0694 | -0.392 | -0.341 | -1.02 | 0.662 | -0.133 | 0.0949 | -0.176 | -0.0349 | 0.776 | 1.72 | -0.073 | -0.0335 | -0.466 | 2 | -0.613 | 2.56 | -0.713 | 1.17
TCATATAGGTGATACAGGTGAAAGTCGGCATCTA | 0.938 | 1.04 | 0.153 | 0.984 | -0.0198 | 2.33 | 1.96 | 2.94 | 3.85 | 3.55 | 4.78 | 4.31 | 1.81 | 1.2 | 1.4 | 0.783 | 0.342 | 0.978 | 1.22 | 0.996
ATCTCTATGTAAAGATAGTTCAGTGAATGCAAAT | -0.132 | 0.583 | 0.163 | 0.261 | 0.232 | 0.222 | 0.759 | 0.0606 | 0.319 | 0.173 | -0.623 | -0.061 | 0.754 | 1.67 | 0.106 | 0.604 | 0.457 | 0.433 | 0.866 | 0.242
